Measured values reported in PubChem BioAssay (NCATS).
Records with an inconclusive call do not appear. Unmarked numbers belong to inactive results. The source made the active and inactive calls. Calls follow the shape of the dose curve; as a rule, active = well fitted inhibition curve with a large enough effect; inconclusive = small, poorly fitted or top-dose-only effect; inactive = flat fitted curve, though single readings scatter.
Potency is read from the fitted curve at half-maximal effect.

The compounds below were run on Zika virus NS2B-NS3 protease (assay: Primary screen GU AMC qHTS for Zika virus inhibitors (AID 1347154; also: nearly all actives have a fitted effect of over 70% in size;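 as to activity change, negative = inhibition: 0% = no-inhibitor control and -100% = no-enzyme control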)). Settings: Zika NS2B-NS3 unlinked protease, AMC fluorogenic substrate; series mostly up to 54.1 µM; activity change, negative = inhibition: at the top concentration.
In short: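 Fluorogenic AMC-substrate cleavage by noncovalent NS2B-NS3 protease complex (25 nM, pH 8.0 Tris buffer with Tween 20) followed for 15 minutes at room temperature (~20% conversion). Percent inhibition from ex340/em450 signal change, fitted by 4-parameter Hill equation.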
With `C=CCN1C[C@H](C)N([C@H](c2ccc(C(=O)N(CC)CC)cc2)c2cccc(OC)c2)C[C@H]1C` the Potency was “inactive”. With `CCC1(c2ccccc2)C(=O)N(COC)C(=O)N(COC)C1=O` the “activity change, negative = inhibition” value was 5.63%. `Oc1ccc(Cl)cc1` was tested, and the “activity change, negative = inhibition” value was -0.917%. In the case of `C[C@]12CC[C@@H]3c4ccc(OC(=O)N(CCCl)CCCl)cc4CC[C@H]3[C@@H]1CC[C@@H]2O`, the Potency is reported as 15.8 µM (active). With `CC[N+]1(CC)CCC(OC(=O)C(O)(c2ccccc2)c2ccccc2)C1` (configuration not stated) the “activity change, negative = inhibition” value was -1.52%. In the case of `Cc1ncsc1CCCl`, the Potency is reported as “inactive”. In the case of `COC(=O)C(Cl)C(=O)OC`, the “activity change, negative = inhibition” value is reported as 0.282%. For `C=CCC1([C@H](C)CCC)C(=O)NC(=O)NC1=O`, the “activity change, negative = inhibition” value was 0.0325% [at 104 µM]. For `O=c1[nH]oc2c1CCNC2`, the Potency was “inactive”. In the case of `CN1C(=O)CCS(=O)(=O)C1c1ccc(Cl)cc1` (configuration not stated), the Potency is reported as “inactive”. `O=C(Nc1ccc(Br)cc1)c1cc(Br)cc(Br)c1O` was tested, and the Potency was 35.5 µM (active). In the case of `C[C@](O)(CS(=O)(=O)c1ccc(F)cc1)C(=O)Nc1ccc(C#N)c(C(F)(F)F)c1`, the “activity change, negative = inhibition” value is reported as 5.15%. `CC(C)N(CCC(C(N)=O)(c1ccccc1)c1ccccn1)C(C)C` (configuration not stated) was tested, and the “activity change, negative = inhibition” value was 1.62%. For `O=C(O)CCCc1ccc(N(CCCl)CCCl)cc1`, the Potency was “inactive”. For `CC(NC(C)(C)C)C(=O)c1cccc(Cl)c1` (configuration not stated), the Potency was “inactive”. In the case of `CC(C)(C)NCC(O)c1ccccc1Cl` (configuration not stated), the “activity change, negative = inhibition” value is reported as 2.72%. In the case of `CC(C)c1cccc(C(C)C)c1O`, the Potency is reported as “inactive”. `O=c1oc2ccccc2c(O)c1Cc1c(O)c2ccccc2oc1=O` was tested, and the “activity change, negative = inhibition” value was -5.81%. With `Nc1ccccc1` the “activity change, negative = inhibition” value was -1.4%. `NC1=NC(=O)C(c2ccccc2)O1` (configuration not stated) was tested, and the “activity change, negative = inhibition” value was 1.16%. With `CCN(CC)C(=O)[C@@H]1C=C2c3cccc4[nH]cc(c34)C[C@H]2N(C)C1` the Potency was 35.5 µM (active). `CCCCCCCCCC(=O)O[C@H]1CC[C@H]2[C@@H]3CCC4=CC(=O)CC[C@@H]4[C@H]3CC[C@]12C` was tested, and the “activity change, negative = inhibition” value was -4.52%. For `Nc1nc(N)nc(NC2CC2)n1`, the “activity change, negative = inhibition” value was -1.82%. For `O=P1(N(CCCl)CCCl)NCCCO1` (configuration not stated), the Potency was “inactive”. `CC(Cc1ccccc1)NCCn1cnc2c1c(=O)n(C)c(=O)n2C` (configuration not stated) was tested, and the “activity change, negative = inhibition” value was 3.04% [at 104 µM]. For `NCCc1ccc(O)cc1`, the Potency was “inactive”. For `COc1ccc2c(c1OC)C(=O)O[C@H]2[C@@H]1c2cc3c(cc2CCN1C)OCO3`, the “activity change, negative = inhibition” value was -4.07%.
